Measured values taken from the supplement of paper PMC12350171.
Structures can show the parent of a compound that is named as a salt.

How the values were obtained:
Conditions in all cases: 20 µM
[1] = tested on: Salmonella enterica typhimurium; experiment: growth AUC normalised to DMSO control (fraction of control); higher = less growth inhibition, active = hit call of the paper
Outline: (§1)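 Pathogens passaged twice anaerobically were inoculated at a starting OD578 of 0.01 into pre-reduced mGAM plates with drug at 20 μM and 1% DMSO, sealed with breathable membranes. Haemophilus parainfluenzae medium was supplemented with hemin and NAD. OD578 was read hourly for 24 h, with three biological replicates. Growth-curve AUC was computed by the trapezoidal rule up to the exponential-to-stationary transition and normalised to DMSO controls on the same plate.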

Shigella flexneri = experiment: as above
Outline: as §1

Vibrio cholerae = experiment: as above
Outline: as §1

[2] = tested on: Yersinia pseudotuberculosis; experiment: as above
Outline: as §1

P. vulgatus RND KO = experiment: growth AUC normalised to DMSO control (median) (fraction of control); higher = less growth inhibition, active = hit call of the paper
Outline: (§2)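 Strains were passaged twice overnight without oxygen, then grown in mGAM in 96-well plates with each approved-drug library compound at 20 μM and 1% DMSO, starting at OD578 0.01. OD578 was read hourly for 24 h inside an anaerobic incubator. Curves were truncated at entry into stationary phase, and the trapezoidal-rule area under the curve was normalised to same-plate vehicle wells. The value is the median across three biological replicates.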

P. vulgatus WT = experiment: as above
Outline: as §2

[3] = tested on: S. enterica typhimurium WT; experiment: as above
Outline: as §2

[4] = tested on: S. enterica typhimurium tolC KO; experiment: as above
Outline: as §2

Measured: growth AUC normalised to DMSO control
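For growth AUC normalised to DMSO control (median) in this document: active when median AUC fell below 0.1.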

O=C(OCC(O)CO)c1ccccc1Nc1ccnc2cc(Cl)ccc12 (configuration not stated) [Glafenine hydrochloride]
inactive: [1] 0.981 | Shigella flexneri 0.938 | Vibrio cholerae 0.88 | [2] 0.941 | P. vulgatus RND KO 1.01 | P. vulgatus WT 0.995 | [3] 0.997 | [4] 0.935

CC[C@H](c1ccc(O)cc1)[C@@H](CC)c1ccc(O)cc1 [Hexestrol]
inactive: [1] 0.998 | Shigella flexneri 1 | Vibrio cholerae 0.932 | [2] 0.999 | P. vulgatus RND KO 0.766 | P. vulgatus WT 0.825 | [3] 0.989 | [4] 0.889

C=C1C[C@H]2[C@@H]3C=C(C)C4=CC(=O)CC[C@]4(C)[C@H]3CC[C@]2(C)[C@@]1(OC(C)=O)C(C)=O [Melengestrol acetate]
inactive: [1] 0.981 | Shigella flexneri 1.05 | Vibrio cholerae 1.03 | [2] 1.03 | P. vulgatus RND KO 0.993 | P. vulgatus WT 1.02 | [3] 1.01 | [4] 0.961

O=C(O)Cc1cc(I)c(Oc2ccc(O)c(I)c2)c(I)c1 [Tiratricol]
inactive: [1] 0.971 | Shigella flexneri 0.949 | Vibrio cholerae 0.919 | [2] 0.984 | P. vulgatus RND KO 0.817 | P. vulgatus WT 0.824 | [3] 1.01 | [4] 0.993

Clc1ccc(C(c2ccccc2Cl)C(Cl)Cl)cc1 (configuration not stated) [Mitotane]
inactive: [1] 1 | Shigella flexneri 0.999 | Vibrio cholerae 1.07 | [2] 1.02 | P. vulgatus RND KO 0.97 | P. vulgatus WT 0.94 | [3] 1 | [4] 0.957

CCN(Cc1ccncc1)C(=O)C(CO)c1ccccc1 (configuration not stated) [Tropicamide]
inactive: [1] 1.01 | Shigella flexneri 0.987 | Vibrio cholerae 0.995 | [2] 1 | P. vulgatus RND KO 0.996 | P. vulgatus WT 0.995 | [3] 1.01 | [4] 1

COc1ccccc1Oc1c(NS(=O)(=O)c2ccc(C(C)(C)C)cc2)nc(-c2ncccn2)nc1OCCO [Bosentan]
inactive: [1] 1.02 | Shigella flexneri 1.03 | Vibrio cholerae 1.01 | [2] 1.01 | P. vulgatus RND KO 1 | P. vulgatus WT 1.01 | [3] 1.01 | [4] 0.985

Clc1ccc(Cn2c(CN3CCCC3)nc3ccccc32)cc1 [Clemizole hydrochloride]
inactive: [1] 0.98 | Shigella flexneri 0.988 | Vibrio cholerae 0.922 | [2] 0.986 | P. vulgatus RND KO 0.902 | P. vulgatus WT 0.857 | [3] 0.997 | [4] 0.949

CS(=O)(=O)Nc1ccc([N+](=O)[O-])cc1Oc1ccccc1 [Nimesulide]
inactive: [1] 0.985 | Shigella flexneri 0.953 | Vibrio cholerae 0.907 | [2] 0.984 | P. vulgatus RND KO 0.983 | P. vulgatus WT 0.979 | [3] 0.988 | [4] 0.984

CC/C(=C(\c1ccccc1)c1ccc(OCCN(C)C)cc1)c1ccccc1 [Tamoxifen citrate]
inactive: [1] 1.01 | Shigella flexneri 1.01 | Vibrio cholerae 1 | [2] 0.981 | P. vulgatus RND KO 0.968 | P. vulgatus WT 0.978 | [3] 1 | [4] 1.01

CCC1(C)CC(=O)NC1=O (configuration not stated) [Ethosuximide]
inactive: [1] 1.02 | Shigella flexneri 1.02 | Vibrio cholerae 1.03 | [2] 0.999 | P. vulgatus RND KO 1.02 | P. vulgatus WT 1.05 | [3] 1 | [4] 0.963

CNc1ncnc2c1ncn2[C@@H]1O[C@H](CO)[C@@H](O)[C@H]1O [N6-methyladenosine]
inactive: [1] 0.972 | Shigella flexneri 1.03 | Vibrio cholerae 1 | [2] 0.97 | P. vulgatus RND KO 0.998 | P. vulgatus WT 1.02 | [3] 1.02 | [4] 1.01

CC(C)(C(=O)c1cccnc1)c1cccnc1 [Metyrapone]
inactive: [1] 0.996 | Shigella flexneri 0.992 | Vibrio cholerae 0.965 | [2] 0.989 | P. vulgatus RND KO 0.996 | P. vulgatus WT 0.981 | [3] 1 | [4] 0.996

Cc1ccnc(NS(=O)(=O)c2ccc(N)cc2)n1 [Sulfamerazine]
inactive: [1] 0.973 | Shigella flexneri 1.03 | Vibrio cholerae 0.977 | [2] 1.01 | P. vulgatus RND KO 0.988 | P. vulgatus WT 1.01 | [3] 0.986 | [4] 0.998

CCOC1O[C@H]([C@@H](COCc2ccccc2)OCc2ccccc2)[C@H](OCc2ccccc2)[C@H]1O (some centres not stated) [Tribenoside]
inactive: [1] 1 | Shigella flexneri 1.01 | Vibrio cholerae 1 | [2] 0.988 | P. vulgatus RND KO 0.946 | P. vulgatus WT 0.987 | [3] 1.01 | [4] 0.959

C=CC1=C(C(=O)O)N2C(=O)[C@@H](NC(=O)/C(=N\O)c3csc(N)n3)[C@H]2SC1 [Cefdinir]
active: [1] 0.00595 | Shigella flexneri 0.00663 | Vibrio cholerae 0.0728 | [2] 0.023 | P. vulgatus RND KO 0.0139 | P. vulgatus WT 0.0141 | [3] 0.0086 | [4] 0.00501

Cc1ccc(C(=O)c2ccc(CC(=O)O)n2C)cc1 [Tolmetin sodium salt dihydrate]
inactive: [1] 0.984 | Shigella flexneri 1.04 | Vibrio cholerae 1.05 | [2] 1.01 | P. vulgatus RND KO 0.983 | P. vulgatus WT 0.985 | [3] 0.999 | [4] 1

CN1CCN(CCCN2c3ccccc3Sc3ccc(C(F)(F)F)cc32)CC1 [Trifluoperazine dihydrochloride]
inactive: [1] 1.03 | Shigella flexneri 1.04 | Vibrio cholerae 1.01 | [2] 1.04 | P. vulgatus RND KO 0.974 | P. vulgatus WT 0.941 | [3] 1.02 | [4] 0.929

CN(C)c1nc(N(C)C)nc(N(C)C)n1 [Altretamine]
inactive: [1] 1.01 | Shigella flexneri 1.06 | Vibrio cholerae 1.05 | [2] 1.02 | P. vulgatus RND KO 1.01 | P. vulgatus WT 0.998 | [3] 1 | [4] 0.99

OCc1cc(C(O)CNCCCCCCOCCCCc2ccccc2)ccc1O (configuration not stated) [Salmeterol]
inactive: [1] 0.997 | Shigella flexneri 0.995 | Vibrio cholerae 1 | [2] 0.959 | P. vulgatus RND KO 0.977 | P. vulgatus WT 0.962 | [3] 0.995 | [4] 0.946

CC1CCc2c(N3CCC(O)CC3)c(F)cc3c(=O)c(C(=O)O)cn1c23 (configuration not stated) [Nadifloxacin]
active: [1] 0.00794 | Shigella flexneri 0.0399 | Vibrio cholerae 0.0237 | [2] 0.0176 | P. vulgatus RND KO 0.0102 | P. vulgatus WT 0.00997 | [3] 0.0247 | [4] 0.00372

COc1cc(C(=O)OCCCN2CCCN(CCCOC(=O)c3cc(OC)c(OC)c(OC)c3)CC2)cc(OC)c1OC [Dilazep dihydrochloride]
inactive: [1] 1 | Shigella flexneri 1.03 | Vibrio cholerae 1.01 | [2] 0.989 | P. vulgatus RND KO 0.993 | P. vulgatus WT 0.989 | [3] 1 | [4] 0.978

O=c1[nH]cc(F)c(=O)[nH]1 [5-fluorouracil]
inactive: Vibrio cholerae 0.942 | [2] 0.927 | [3] 0.809 | [4] 0.806
active: [1] 0.842 | Shigella flexneri 0.745 | P. vulgatus RND KO 0.0695 | P. vulgatus WT 0.0782

O=C(NCC(O)CO)c1c(I)c(C(=O)NCC(O)CO)c(I)c(N(CCO)C(=O)CO)c1I (configuration not stated) [Ioversol]
inactive: [1] 1.01 | Shigella flexneri 1.03 | Vibrio cholerae 1.07 | [2] 1.03 | P. vulgatus RND KO 1.03 | P. vulgatus WT 1.03 | [3] 1 | [4] 1.01

CCCCOc1cc(C(=O)OCCN(CC)CC)ccc1N [Benoxinate hydrochloride]
inactive: [1] 1 | Shigella flexneri 0.991 | Vibrio cholerae 0.936 | [2] 0.992 | P. vulgatus RND KO 1 | P. vulgatus WT 0.977 | [3] 0.978 | [4] 0.991

CCn1cc(C(=O)O)c(=O)c2cc(F)c(N3CCNCC3)cc21 [Norfloxacin]
inactive: P. vulgatus RND KO 0.922 | P. vulgatus WT 0.865
active: [1] 0.00731 | Shigella flexneri 0.0176 | Vibrio cholerae 0.0427 | [2] 0.0323 | [3] 0.00734 | [4] 0.0069

CN(C)CCOC(C)(c1ccccc1)c1ccccn1 (configuration not stated) [Doxylamine succinate]
inactive: [1] 0.982 | Shigella flexneri 1.01 | Vibrio cholerae 1 | [2] 0.996 | P. vulgatus RND KO 0.981 | P. vulgatus WT 0.993 | [3] 0.986 | [4] 0.999

O=C(O)CCC(=O)Nc1ccc(S(=O)(=O)Nc2nccs2)cc1 [Succinylsulfathiazole]
inactive: [1] 1 | Shigella flexneri 0.997 | Vibrio cholerae 0.999 | [2] 1 | P. vulgatus RND KO 1 | P. vulgatus WT 1.05 | [3] 1 | [4] 0.994

CCc1nc(N)nc(N)c1-c1ccc(Cl)cc1 [Pyrimethamine]
inactive: Vibrio cholerae 0.908 | [2] 0.932 | P. vulgatus RND KO 0.57 | P. vulgatus WT 0.288 | [3] 0.93 | [4] 0.66
active: [1] 0.915 | Shigella flexneri 0.851

S=c1[nH]cnc2nc[nH]c12 [Mercaptopurine]
inactive: [1] 0.997 | Shigella flexneri 1.01 | Vibrio cholerae 1 | [2] 0.987 | P. vulgatus RND KO 1.01 | P. vulgatus WT 1 | [3] 1 | [4] 0.998

Cc1[nH]c(=O)c(C#N)cc1-c1ccncc1 [Milrinone]
inactive: [1] 0.949 | Shigella flexneri 0.999 | Vibrio cholerae 0.968 | [2] 0.989 | P. vulgatus RND KO 0.988 | P. vulgatus WT 0.995 | [3] 0.987 | [4] 0.936

CCC1(c2ccccc2)NC(=O)N(C)C1=O (configuration not stated) [Mephenytoin]
inactive: [1] 1.01 | Shigella flexneri 0.997 | Vibrio cholerae 1.02 | [2] 1.01 | P. vulgatus RND KO 1 | P. vulgatus WT 1.03 | [3] 1 | [4] 1

N=C(N)N1CCc2ccccc2C1 [Debrisoquin sulfate]
inactive: [1] 0.995 | Shigella flexneri 0.975 | Vibrio cholerae 1.01 | [2] 1.01 | P. vulgatus RND KO 1.02 | P. vulgatus WT 1.01 | [3] 1 | [4] 1

CCOc1nc2cccc(C(=O)O)c2n1Cc1ccc(-c2ccccc2-c2nnn[nH]2)cc1 [Candesartan]
inactive: [1] 1.01 | Shigella flexneri 1.02 | Vibrio cholerae 1.04 | [2] 1.01 | P. vulgatus RND KO 1.01 | P. vulgatus WT 1 | [3] 1.01 | [4] 0.987
